# Source: the supplement of paper PMC3334620
# Whole data set: some 33,000 sequences, median “E-score (-0.5 to 0.5)” near -8e-05, cut for the highest 2% near 0.23. The sample holds the highest values, similar sequences and a random draw of the others, so the mix is not that of the screen.
# Molecular target: T1, Nrg2 (UniProt P38082)
# T1 sequence: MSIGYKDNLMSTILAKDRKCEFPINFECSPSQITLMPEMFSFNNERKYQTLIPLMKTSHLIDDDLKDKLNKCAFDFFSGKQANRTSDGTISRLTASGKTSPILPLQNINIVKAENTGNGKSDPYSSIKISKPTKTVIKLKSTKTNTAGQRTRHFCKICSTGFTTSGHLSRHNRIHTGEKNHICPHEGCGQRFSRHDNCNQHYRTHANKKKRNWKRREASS
# Test: PBM E-score (8-mer binding enrichment) (E-score (-0.5 to 0.5)); higher = stronger / more preferred TF binding
# Settings: protein concentration: 100 nM; construct: GST-full length
# Description: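 Universal 'all 10-mer' protein binding microarrays (Agilent AMADID 015681) probed with GST-tagged S. cerevisiae TFs (full-length or DBD) made by in vitro transcription/translation (PURExpress), about 100-200 nM. Bound TF was detected with fluorescent anti-GST. Each ungapped 8-mer (which stands for itself and its reverse complement) is scored by the PBM enrichment score (E-score), a modified Wilcoxon-Mann-Whitney statistic from -0.5 to +0.5, computed with the Universal PBM Analysis Suite. Scale: above 0.35 generally sequence-specific binding.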
row,Sequence,PBM E-score
1,CAATCGCC,0.00157
2,AGGTTCAG,0.0524
3,AGCAAGGG,0.261
4,GAGACAGA,0.14
5,CACCCGAC,-0.0642
6,ACCCCATG,0.217
7,AGGGTTTG,0.172
8,ATATGGAG,0.147
9,AGTAATAC,-0.0266
10,CACACCAA,0.063
11,CGAGTTTA,0.0171
12,CCAGGGAG,-0.107
13,CGAACAAG,0.165
14,CTGATGAA,0.0121
15,AGCTATAC,-0.101
16,ATGGCCTC,-0.0922
17,GGCAGAAC,0.088
18,TACACGAA,0.18
19,TCAATTCA,0.102
20,CCAACCTA,-0.118
21,GATACATA,0.246
22,GCAAGATA,0.229
23,AAGGAAAG,-0.137
24,CTAACCCA,-0.00624
25,ACTAATCG,0.278

row,Sequence,PBM E-score
1,AGCGATCA,-0.156
2,CTCATTAA,0.173
3,AGAGGGTC,-0.0416
4,CAATCGAC,-0.102
5,GAAAATGA,-0.0055
6,CTTAGTTA,0.0769
7,CAACCTAA,0.059
8,AATTCAGT,-0.0207
9,AACCTGGC,-0.18
10,AATGGCAC,-0.0263
11,GAATTATA,0.0673
12,CTAAATCA,0.0351
13,ACTTGAGC,-0.295
14,ATTTATCC,0.247
15,TCTTTGAA,-0.105
16,AGATGGTA,0.0502
17,AATGGCCG,-0.134
18,CACAGCGC,0.156
19,CAAGCGCC,-0.196
20,CTCTAGCC,-0.283
21,ATGGCCTA,0.00552
22,ACCCCGGG,-0.056
23,AGGGTCCA,0.439
24,AAATAATT,0.243
25,ACCCTGGA,0.279

row,Sequence,PBM E-score
1,CAATTATA,0.0143
2,ACATATAA,0.211
3,TAACTCGA,0.294
4,AGTGCAAT,0.0654
5,ATCTGCTC,-0.0264
6,ATCTTGCA,0.256
7,CGTCAGGA,-0.112
8,CGGTGAAG,-0.222
9,AGCATAGA,-0.0952
10,TACCCCCA,-0.159
11,AACAATAT,0.266
12,AATAATAG,0.0626
13,ACGGAACA,0.0339
14,CAGTATGA,0.178
15,AGGGCCCG,0.0729
16,AGAGCTGA,0.00384
17,CAGGGTAC,0.235
18,CAGGTCCA,0.0188
19,GAGGTGCC,-0.0447
20,CCCAGTCG,-0.143
21,GAAAGCCC,0.0882
22,CCAAGAGA,-0.14
23,CCCTTACG,-0.128
24,CTTGCGCA,0.264
25,ACTAATCT,0.00502

row,Sequence,PBM E-score
1,CTTAACAA,0.107
2,ACTTCGAC,-0.0444
3,GGCGCTAA,-0.0159
4,GGCCAACC,0.0203
5,ATGTTCTC,-0.0462
6,GGAGTGAC,0.102
7,GTGATGAA,0.0611
8,CGCGGTTC,0.0879
9,GGAGGCAA,-0.141
10,GAGGCAAC,-0.192
11,CAGTGAAC,0.248
12,ACGATACA,-0.0148
13,GGACAATA,0.239
14,GTCCATGA,-0.237
15,GATAAAAA,-0.00426
16,AAAACGGC,0.112
17,ATACCAAT,0.0716
18,ATGAAGTC,-0.0277
19,CAGAGCTG,-0.0821
20,ATGGCGCC,0.0356
21,CAAAATCG,0.109
22,AAGGGCAT,-0.139
23,AAACCCTG,0.318
24,CCCCTGGC,0.11
25,TTTATAAA,0.245

row,Sequence,PBM E-score
1,CATTCGAA,0.0948
2,ACTCTGCC,-0.142
3,ACCGACAA,0.0162
4,GTGCCAAA,-0.0122
5,ACGAGGAC,-0.0285
6,AACCCGCA,0.0835
7,AACGGCGA,0.303
8,GCCGCAAA,0.157
9,GAATAATA,0.238
10,ATGTCCGG,0.0983
11,ATATATGA,0.0746
12,ATTGATTG,0.142
13,ATTAACAA,0.179
14,TCAGATGA,0.148
15,CAAGGGTG,0.0522
16,CGCCCCAG,0.0362
17,AAGATATC,0.149
18,ATTATCGA,-0.00721
19,ATGCGCGA,0.00379
20,CCAACACG,0.0552
21,GCATTCCC,-0.0654
22,ACTCAATC,0.0391
23,CGAATGAG,0.0496
24,CCCAACTC,0.256
25,CTGCTTTC,0.104

row,Sequence,PBM E-score
1,AATAAAGG,-0.0433
2,GAGTATTA,0.00698
3,GTGGTCCA,0.0422
4,GATTCGAA,0.256
5,CGGTAGAC,0.0168
6,CGCTAGCC,-0.255
7,AAAGGGTG,0.00635
8,ATAATCGG,0.246
9,AGGGTCAA,0.236
10,GCTTCGTA,-0.102
11,TGTTGCAA,0.268
12,CCCTGTGC,0.263
13,TATTAATA,0.152
14,CAGACGGC,-0.16
15,ATCCAGGA,-0.0938
16,CTCATTTC,-0.0953
17,GGCAGAAA,0.286
18,ATAGGTTA,-0.00463
19,TGGAACAA,0.155
20,ATTCGTCC,0.27
21,ATAATAAA,0.224
22,CATGGTCG,-0.0584
23,CTCGATTA,0.251
24,ACGAGGGC,0.0428
25,AGTGCAAA,0.258

row,Sequence,PBM E-score
1,AGTCTCGG,-0.0965
2,TCGGAACA,0.313
3,AAGGGACA,0.137
4,TATTTCCA,0.0167
5,GACAGTAA,0.0902
6,TAATGATA,0.243
7,ATTTACAA,0.0879
8,ACCCCTAA,0.172
9,GAGATATC,0.282
10,GGCTAGCC,-0.297
11,AAGGGCCT,0.0464
12,AAACAAAA,0.0254
13,ACGCGACC,-0.0575
14,ATTAACAC,0.246
15,CGCCCTGA,0.167
16,CTGCGCTC,-0.146
17,TACAAACA,0.243
18,ACGAGTAA,0.244
19,CTGTGCTC,0.0672
20,ATCTAGAA,-0.0175
21,ATAATACA,0.282
22,TCCAGAAA,0.0185
23,GAACGCTC,-0.107
24,TCAGACAA,0.0781
